The results in this text go back to PubChem BioAssay (NCATS).

Molecules are shown by their SMILES. A number with no mark means an inactive call. Results filed as inconclusive are left out. The source made the active and inactive calls. Unless noted, the call rests on the fitted dose curve; in most records, active means well fitted curve in the direction sought with a large enough effect; inconclusive means small, poorly fitted or top-dose-only effect, or another doubt; inactive means no such curve, though single readings can be large; an effect the other way counts as inactive or inconclusive.

Assay [1] concerns the target Glutaminase kidney isoform, mitochondrial (Homo sapiens) (UniProt O94925). The assay is described as follows: qHTS for Inhibitors of Glutaminase (GLS): LOPAC Validation (AID 624146).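 Further: glutamate product detected by oxidase and peroxidase coupled Amplex red fluorescence gain; series mostly up to about 46 µM; nearly all actives have a fitted effect of over 60% in size.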 Put shortly: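 Compounds were pin-transferred onto hKGA, after which L-glutamine (1 mM solution) and a detection mix of glutamate oxidase, HRP and Amplex Red were added. Initial and 30 min RT fluorescence reads were collected.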
A general note: Quantitative high-throughput screening tests each substance at several concentrations.

Assay [2] is described as follows: qHTS of Trypanosoma Brucei Inhibitors: LOPAC Validation (AID 624147). Put shortly:
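Readout: single end-point luminescence (Kinase-Glo Plus, 10 min). Reaction conditions were TbPYK/substrate plus 130 uM ADP, 45 min at RT, pH 7.2 TEA buffer. No-enzyme wells served as controls, and data were normalized before concentration-response fitting.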

The target of assay [3] is Glucagon-like peptide 1 receptor (Homo sapiens) (UniProt P43220). Put plainly: qHTS of GLP-1 Receptor Agonists: LOPAC Validation (AID 624148).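 Further: higher luminescence signal means agonism.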 An outline of the steps: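 HEK293 cells stably co-expressing GLP-1R and a cAMP-responsive luciferase reporter, plated 12 hours before compound, then incubated 4-6 hr at 37 deg C. Luminescence read 12 min after detection reagent.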
Sequence of Glucagon-like peptide 1 receptor (Homo sapiens) (P43220 whole entry, looked up): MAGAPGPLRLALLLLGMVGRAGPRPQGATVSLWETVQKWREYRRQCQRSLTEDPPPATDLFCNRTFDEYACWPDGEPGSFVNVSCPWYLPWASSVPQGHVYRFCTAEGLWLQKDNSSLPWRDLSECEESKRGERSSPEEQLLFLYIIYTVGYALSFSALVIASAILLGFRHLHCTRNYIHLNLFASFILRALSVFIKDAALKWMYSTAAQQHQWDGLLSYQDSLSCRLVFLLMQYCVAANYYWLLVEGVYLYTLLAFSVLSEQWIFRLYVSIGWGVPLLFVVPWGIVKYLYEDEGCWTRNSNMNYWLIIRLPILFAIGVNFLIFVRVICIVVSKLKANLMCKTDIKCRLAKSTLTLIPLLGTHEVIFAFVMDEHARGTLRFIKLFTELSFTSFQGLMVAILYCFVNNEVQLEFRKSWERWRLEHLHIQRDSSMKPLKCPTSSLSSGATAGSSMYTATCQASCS

A short description of assay [4]: qHTS of Nrf2 Activators: LOPAC Validation (AID 624149). An outline of the steps: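 AREc32 cells carrying an ARE-driven firefly luciferase were grown overnight in OPTI-MEM with 5% FBS, then exposed to compounds for 24 hr at 37 deg C. Luciferase signal was read after 30 min with Steady-Glo at RT.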
Assay [5] can be described thus: HTS Assay for Allosteric Antagonists of the Human D2 Dopamine Receptor: Hit Validation in HTRF (AID 624455).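 Further: stable D1 dopamine receptor cell line scored for blocking the D1 response.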 An outline of the steps: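 Hits were examined in an HTRF assay using cells stably expressing the D1 dopamine receptor, scoring inhibition of the D1-mediated response. The preceding primary screen tracked calcium flux after an EC80 dopamine addition in force-coupled, inducible Hek293 Trex D2 cells.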
Background: Time-resolved FRET reads energy transfer from a long-lived donor to a nearby acceptor.

For assay [6], the target named is Voltage-gated inwardly rectifying potassium channel KCNH2 (Homo sapiens) (UniProt Q12809). The assay is described as follows: qHTS Assay for Small Molecule Inhibitors of the Human hERG Channel Activity (AID 588834).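 Further: lower thallium flux fluorescence means stronger hERG block; nearly all actives have a fitted effect of over 50% in size.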 Further: potency means the concentration at half of the fitted maximal effect. Put shortly:
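Blockade is seen as reduced FluxOR thallium-flux fluorescence in U2OS cells expressing hERG from a BacMam construct, in Opti-MEM with 2% FCS. Concentration-response data fitted to the Hill equation for AC50.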

Assay [7] deals with Luciferin 4-monooxygenase (Photinus pyralis) (UniProt P08659). Put plainly: Biochemical firefly luciferase enzyme assay for NPC (AID 624030).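 Further: purified P. pyralis luciferase at 10 nM with luciferin and ATP substrate; series mostly up to about 59 µM; nearly all actives have a fitted effect of over 70% in size.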 Put shortly: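 Purified P. pyralis luciferase at 10 nM in 50 mM Tris Acetate (final), luminescence read within 5 minutes of enzyme addition to compounds. Activity normalised to PTC124 versus DMSO; concentration-response curves classed by r2, magnitude and activity.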
Sequence of Luciferin 4-monooxygenase (Photinus pyralis) (P08659 whole entry, looked up): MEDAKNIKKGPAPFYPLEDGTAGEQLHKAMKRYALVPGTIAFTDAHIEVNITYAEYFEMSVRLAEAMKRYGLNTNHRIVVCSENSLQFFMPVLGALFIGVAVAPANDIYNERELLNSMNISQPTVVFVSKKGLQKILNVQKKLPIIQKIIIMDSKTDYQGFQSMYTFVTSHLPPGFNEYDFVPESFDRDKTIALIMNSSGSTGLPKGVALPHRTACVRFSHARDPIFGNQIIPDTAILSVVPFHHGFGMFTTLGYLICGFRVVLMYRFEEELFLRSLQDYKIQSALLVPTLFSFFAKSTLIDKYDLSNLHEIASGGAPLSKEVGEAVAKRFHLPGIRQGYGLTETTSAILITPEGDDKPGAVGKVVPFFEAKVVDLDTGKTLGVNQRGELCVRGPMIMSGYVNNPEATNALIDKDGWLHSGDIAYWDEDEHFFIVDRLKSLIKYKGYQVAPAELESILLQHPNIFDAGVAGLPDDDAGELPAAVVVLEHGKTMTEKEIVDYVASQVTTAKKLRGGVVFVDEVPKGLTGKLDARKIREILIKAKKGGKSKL

Assay [8] can be described thus: S16 Schwann cell viability assay (CellTiter-Glo assay) (AID 624031).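 Further: native untransfected S16 rat Schwann cells; cellular ATP luminescence as a viability measure; series mostly up to about 58 µM; nearly all actives have a fitted effect of over 70% in size.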 An outline of the steps:
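Parental S16 cells, 24 h compound, 37 °C. ATP-luminescence viability; DMSO = 0% activity, empty wells as reference; curves classified by fit quality and efficacy.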

Assay [9] can be described thus: S16 Schwann cell PMP22 intronic element firefly luciferase assay (AID 624032). Further: series mostly up to about 58 µM; nearly all actives have a fitted effect of over 30% in size. An outline of the steps:
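Rat S16 Schwann cells stably carrying firefly luciferase driven by a PMP22 intronic element, in 10% FBS, treated 24 h at 37 C. ONE-Glo luminescence normalized to PTC124 control and DMSO (0%); curves classed by r2, magnitude and activity.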

Assay [10] is described as follows: S16 Schwann cell PMP22 intronic element beta-lactamase assay (AID 624044; calls by dose curve; further: nearly all actives have a fitted effect of over 15% in size). Put shortly:
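Rat S16 Schwann cells with beta-Lac driven by a PMP22 intronic element, compound-treated 24 h at 37 °C. LiveBLAzer FRET B/G read: 460 nm normalized to potassium clavulanate vs DMSO; 535 nm FRET as viability; concentration-effect curves classified.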

The target of assay [11] is Tumor susceptibility gene 101 protein (Homo sapiens) (UniProt Q99816). Put plainly: qHTS Assay for Iinhibitors of HIV-1 Budding by Blocking the Interaction of PTAP/TSG101: Hit Validation (AID 651600). Further: nearly all actives have a fitted effect of over 70% in size. An outline of the steps: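 Measuring PTAP–Tsg101 interaction by FP: protein at 10 uM and fluorescent peptide at 50 nM (final), buffer 10 mM HEPES pH 7.5 with 0.15 M NaCl, 3 mM EDTA, 0.1 mM TCEP, 0.01% Tween 20; 20 min incubation, r.t.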
Sequence of Tumor susceptibility gene 101 protein (Homo sapiens) (Q99816 whole entry, looked up): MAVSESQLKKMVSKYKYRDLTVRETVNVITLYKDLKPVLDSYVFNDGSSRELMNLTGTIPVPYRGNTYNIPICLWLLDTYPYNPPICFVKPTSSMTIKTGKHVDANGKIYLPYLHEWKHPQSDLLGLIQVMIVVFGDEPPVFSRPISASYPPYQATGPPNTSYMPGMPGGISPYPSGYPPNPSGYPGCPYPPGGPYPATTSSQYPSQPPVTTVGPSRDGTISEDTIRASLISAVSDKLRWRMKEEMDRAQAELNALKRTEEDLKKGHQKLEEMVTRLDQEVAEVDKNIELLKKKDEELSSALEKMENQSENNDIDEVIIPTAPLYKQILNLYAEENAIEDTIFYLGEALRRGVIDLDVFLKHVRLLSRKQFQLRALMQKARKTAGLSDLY

Sequence of Voltage-gated inwardly rectifying potassium channel KCNH2 (Homo sapiens) (Q12809 whole entry, looked up): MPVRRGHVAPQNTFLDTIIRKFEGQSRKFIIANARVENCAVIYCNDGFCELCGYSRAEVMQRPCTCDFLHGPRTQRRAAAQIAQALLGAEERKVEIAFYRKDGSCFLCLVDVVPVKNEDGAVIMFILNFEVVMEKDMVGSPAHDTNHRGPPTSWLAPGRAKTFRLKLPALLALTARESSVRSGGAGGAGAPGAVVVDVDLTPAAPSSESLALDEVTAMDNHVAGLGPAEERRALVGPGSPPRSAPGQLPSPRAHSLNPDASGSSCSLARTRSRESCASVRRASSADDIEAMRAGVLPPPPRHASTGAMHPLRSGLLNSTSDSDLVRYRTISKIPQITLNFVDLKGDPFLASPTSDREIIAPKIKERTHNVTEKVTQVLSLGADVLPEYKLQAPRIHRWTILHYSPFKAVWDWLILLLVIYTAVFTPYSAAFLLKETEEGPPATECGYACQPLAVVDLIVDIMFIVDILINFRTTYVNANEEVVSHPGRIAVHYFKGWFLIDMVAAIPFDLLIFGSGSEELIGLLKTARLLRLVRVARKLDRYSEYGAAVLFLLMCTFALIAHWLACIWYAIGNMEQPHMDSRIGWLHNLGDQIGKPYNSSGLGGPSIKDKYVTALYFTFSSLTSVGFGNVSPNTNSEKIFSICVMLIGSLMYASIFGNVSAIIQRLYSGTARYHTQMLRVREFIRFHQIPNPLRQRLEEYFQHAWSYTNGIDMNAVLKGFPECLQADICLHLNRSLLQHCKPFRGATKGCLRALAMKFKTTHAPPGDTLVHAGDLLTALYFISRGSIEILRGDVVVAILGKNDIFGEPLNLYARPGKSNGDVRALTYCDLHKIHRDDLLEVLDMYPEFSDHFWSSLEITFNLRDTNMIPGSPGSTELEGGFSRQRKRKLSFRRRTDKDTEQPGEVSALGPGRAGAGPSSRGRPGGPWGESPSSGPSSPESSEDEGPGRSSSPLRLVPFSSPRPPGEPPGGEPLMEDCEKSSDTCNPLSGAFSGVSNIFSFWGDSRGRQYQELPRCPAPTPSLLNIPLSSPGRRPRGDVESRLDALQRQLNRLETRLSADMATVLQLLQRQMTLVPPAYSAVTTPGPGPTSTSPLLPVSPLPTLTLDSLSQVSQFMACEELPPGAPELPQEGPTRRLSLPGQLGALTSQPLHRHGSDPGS
Sequence of Glutaminase kidney isoform, mitochondrial (Homo sapiens) (O94925 whole entry, looked up, canonical isoform): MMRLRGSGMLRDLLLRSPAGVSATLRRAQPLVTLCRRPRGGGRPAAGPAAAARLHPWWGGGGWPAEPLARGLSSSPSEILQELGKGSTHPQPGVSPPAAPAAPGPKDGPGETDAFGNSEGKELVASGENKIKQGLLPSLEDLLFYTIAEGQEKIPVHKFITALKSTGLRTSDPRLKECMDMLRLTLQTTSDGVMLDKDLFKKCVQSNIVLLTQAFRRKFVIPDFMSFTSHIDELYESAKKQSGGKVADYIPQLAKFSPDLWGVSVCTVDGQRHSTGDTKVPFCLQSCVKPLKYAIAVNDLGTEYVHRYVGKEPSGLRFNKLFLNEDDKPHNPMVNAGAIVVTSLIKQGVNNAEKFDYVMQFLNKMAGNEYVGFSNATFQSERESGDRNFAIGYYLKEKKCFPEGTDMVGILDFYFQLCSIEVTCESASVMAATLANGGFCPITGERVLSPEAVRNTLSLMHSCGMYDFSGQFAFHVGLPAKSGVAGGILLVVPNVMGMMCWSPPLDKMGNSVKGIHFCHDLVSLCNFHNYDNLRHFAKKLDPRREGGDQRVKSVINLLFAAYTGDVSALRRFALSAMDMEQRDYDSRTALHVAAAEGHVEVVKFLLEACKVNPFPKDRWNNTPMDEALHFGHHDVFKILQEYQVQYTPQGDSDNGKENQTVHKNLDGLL

With `O=C(O)C1=CCCN(CCON=C(c2ccccc2)c2ccccc2)C1`, the Potency entry in assay [1], in assay [2], in assay [3], in assay [4] and in assay [5] was “inactive” each time.
Consider `C=CCN1CCc2cc(O)c(O)cc2C(c2ccccc2)C1` (stereo not given), for which the Potency entry in [1], in assay [2], in [3] and in assay [4] was “inactive” each time.
In the case of `CCCCCCC(=O)OC1CC(C)(C)NC(C)(C)C1`, the Potency result in assay [1], in assay [2], in assay [3], in [4] and in assay [5] was “inactive” each time.
`O=C(O)Cc1ccc(O)c(O)c1`: the Potency result in assay [6], in assay [3], in assay [4] and in [5] was “inactive” throughout.
As to `COc1cc(/C=C(\C#N)C(=O)c2ccc(O)c(O)c2)cc(I)c1O`, the Potency result in assay [6], in assay [3], in assay [4] and in assay [5] was “inactive” each time.
Consider `NC/C=C\C(=O)O`, for which the Potency result in assay [6], in assay [2], in [4] and in assay [5] was “inactive” each time.
In the case of `Oc1cc2c(cc1O)C(c1ccccc1)CNCC2` (stereo not given), the Potency in assay [6] was 8.91 µM (active). Also, the Potency result in assay [4] was “inactive”.
Regarding `CC(O)C(O)[C@H]1CNc2nc(N)[nH]c(=O)c2N1` (stereo not given in full), the molecule was classed as inactive in assay [7], in assay [8], in [9] and in [10]. In addition, the Potency entry in assay [2], in [3], in assay [4] and in assay [5] was “inactive” throughout.
On to `CCCCCCCCCCCCCCC[C@H](O)[C@H](N)CO`, for which the molecule was called inactive in assay [7], in assay [9] and in [10]. Moreover, the Potency result in assay [1], in assay [2], in [3], in assay [4] and in assay [5] was “inactive” throughout.
Take `c1ccc(C(NCCNC(c2ccccc2)c2ccccc2)c2ccccc2)cc1`: the Potency entry in assay [1], in assay [2], in [3], in [4] and in assay [5] was “inactive” in each case.
As to `Nc1ncnc2c1nc(Sc1ccc(Cl)cc1)n2[C@H]1OC2COP(=O)(O)O[C@@H]2C1O` (stereo not given in full), the Potency result in assay [1], in [2], in assay [3] and in assay [4] was “inactive” throughout.
Turning to `O=c1cc(-c2ccccc2)[nH]c2nc(Cl)ccc12`, the Potency result in assay [1], in assay [2], in assay [3], in assay [4] and in [5] was “inactive” throughout.
`O=c1[nH]ccc2c(O)cccc12`: the Potency result in [6], in assay [2], in assay [4] and in assay [5] was “inactive” in each case.
For `N[C@H](C(=O)O)[C@H](Cc1ccccc1)C(=O)O`, the Potency entry in assay [1], in assay [2], in assay [3] and in [4] was “inactive” each time.
In the case of `CSc1nc(N)c2ncn([C@@H]3O[C@H](COP(=O)(O)OP(=O)(O)O)C(O)[C@H]3O)c2n1` (stereo not given in full), the Potency entry in [1], in assay [2], in [3] and in assay [4] was “inactive” each time.
On to `O=C(O)CCC/C=C\C[C@@H]1[C@@H](/C=C/[C@H](O)C2Cc3ccccc3C2)[C@@H](F)C[C@@H]1O`, for which the Potency entry in assay [1], in assay [2], in [3], in assay [4] and in assay [5] was “inactive” throughout.
For the molecule `CCCCCCCCCC[Si](C)(C)CCC(=O)NC(Cc1ccc(C)cc1)c1ccccc1` (stereo not given), the Potency entry in assay [6], in [3], in assay [4] and in assay [5] was “inactive” in each case.
Take `COc1cc2c(CCNC(C)=O)c[nH]c2cc1O`: the Potency entry in assay [6], in assay [3], in [4] and in assay [5] was “inactive” in each case.
Take `O=C(N[C@@H](Cc1ccccc1)C(=O)CCl)OCc1ccccc1`: the Potency entry in assay [1], in assay [2], in assay [3], in [4] and in [5] was “inactive” in each case.
On to `CN1CC(O)C(O)C(O)C1CO` (stereo not given), for which the Potency entry in [1], in assay [2], in [4] and in [5] was “inactive” in each case.
In the case of `CCCCOc1cc(CC2CNC(=O)N2)ccc1OC` (stereo not given), the Potency result in assay [1], in [3], in assay [4] and in [5] was “inactive” in each case.
As to `CN1CCCC1CCOC(C)(c1ccccc1)c1ccc(Cl)cc1` (stereo not given), the Potency entry in assay [1], in [2], in assay [3], in assay [4] and in assay [5] was “inactive” each time. Moreover, in assay [11], the result was inactive.
Turning to `CCc1ccc2c(-c3cccc(Cl)c3)nc(=O)n(CC)c2n1`, the Potency result in [1], in assay [2], in [3], in [4] and in assay [5] was “inactive” throughout.
As for `NC1(C(=O)O)CC1`, the Potency entry in assay [1], in [2], in assay [3], in assay [4] and in assay [5] was “inactive” each time.
On to `CN(C)CCCc1cc(C(=O)Nc2ccc(-c3ccncc3)cc2)ccc1O`, for which the Potency entry in assay [1], in [2] and in [4] was “inactive” throughout.
As to `[Li+]`, the Potency result in [1], in assay [3], in assay [4] and in assay [5] was “inactive” in each case.
For `N=S(=O)(O)Cc1noc2ccccc12`, the Potency result in assay [1], in [2], in [4] and in assay [5] was “inactive” throughout.
Consider `Nc1nc2c(nc(Br)n2C2OC3COP(=O)(O)O[C@@H]3C2O)c(=O)[nH]1` (stereo not given in full), for which the Potency entry in [1] and in assay [3] was “inactive” each time.
As to `CCCOC(=O)c1c(-c2ccccc2)nc(CC)c(C(=O)SCC)c1CCC`, the Potency result in assay [1], in [2], in assay [3], in assay [4] and in [5] was “inactive” in each case.
